# An excerpt weighted towards active compounds, which were near 19% of everything screened.
# TDP1 cell CPT: growth inhibition of DT40 Tdp1-/-;hTDP1 cells with camptothecin (screen for TDP1 inhibitors); chicken DT40 Tdp1-/-;hTDP1 cells + 20 nM CPT, ATP luminescence, 48 h; AID 686979; Potency, µM (doses to about 46.2 µM), for inactives: top-dose activity change, negative = growth inhibition, usual class: inhibitors; 12% of 420,000 active; further: potency means the concentration at half of the fitted maximal effect; nearly all actives have a fitted effect of over 55% in size
#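 Cell growth measured by CellTiter-Glo luminescence after a minimum 48 h, 37 C compound exposure with 20 nM CPT in Tdp1-knockout DT40 cells stably expressing hTDP1, seeded 400/well; qHTS titration format.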
# HT1080-NT tox: kills 2HG-producing HT-1080-NT fibrosarcoma cells. Potency, µM (titrated, usually from 46.1 µM), without a hit: at the highest dose activity, negative = less viability, actives largely listed as cytotoxic. 1.6% of 360,000 active. HT-1080-NT fibrosarcoma viability, CellTiter-Glo ATP luminescence, 48 h;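 further: NT is the 2HG producing partner of a matched IDH1 knockdown line; potency means the concentration at half of the fitted maximal effect; 0% = DMSO-treated cells and -100% = media-only wells without cells; nearly all actives have a fitted effect of over 55% in size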
#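 Compounds were tested in concentration-response format on HT-1080-NT cells for 48 hours at 37 degrees C. Cell viability came from CellTiter-Glo luminescence; curves were classified by r2, response magnitude and activity.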
# IL-1B inflam inh: inflammasome signaling inhibition, IL-1 beta readout | THP-1 LPS/ATP IL-1B secretion, AlphaLISA, 16 h; hits give low values | activity change, % at 57.5 µM | 4.7% of 360,000 active; in the data active means activity change below about -50%; inconclusive means mostly about -30% to -49%
#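 Secreted IL-1B measured by AlphaLISA bead assay after 16 h compound exposure of THP-1 cells; compounds (final up to 57.5 uM) added 1 h before LPS (250 ng/mL) and ATP (1.25 mM) stimulation; lower signal means less secretion.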
# DT40 TDP1 no CPT: qHTS for Inhibitors of human tyrosyl-DNA phosphodiesterase 1 (TDP1): qHTS in cells in absence of CPT. DT40 Tdp1-/- hTDP1 cells, no CPT, ATP luminescence, 48 h. Potency, µM (doses to about 46.2 µM), without a hit: top-dose activity change, negative = growth inhibition, most hits filed as inhibitors. 15% of 420,000 active. AID 686978, 2013; further: potency means the concentration at half of the fitted maximal effect; nearly all actives have a fitted effect of over 55% in size
#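 Cells were dispensed at 400 per well, compounds added by pin tool, plates incubated ≥48 hr at 37 °C, then CellTiter-Glo added for 30 min at room temperature before luminescence reading. Line: DT40 Tdp1-/- complemented with hTDP1; camptothecin omitted.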
# ELG1 repair inh: blocks ELG1-dependent DNA repair in HEK293T cells | HEK293T ELG1-luciferase reporter, luminescence, 16 h; DNA damage induced by 5-fluorouridine | Potency, µM (doses to about 46.1 µM), for inactives: at the highest dose activity change, negative = inhibition, actives largely listed as inhibitors | 2.3% of 330,000 active | AID 504467; further: potency means the concentration at half of the fitted maximal effect; nearly all actives have a fitted effect of over 55% in size
#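 Luminescence from the luciferase reporter, measured 30 min after ONE-Glo reagent at room temperature, was the read-out. Beforehand, 2,000 cells per well were exposed for 16 hr at 37 °C to 5-fluorouridine together with compound or vehicle.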
# HT1080 IDH1KD tx: toxicity to HT-1080 IDH1 knockdown cells (counter line); AID 686971; 2% of 360,000 active; HT-1080 IDH1 knockdown viability, ATP luminescence, 48 h; Potency, µM (titrated, usually from 46.1 µM), for inactives: at the highest dose activity, negative = toxicity, most hits filed as cytotoxic;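 further: potency means the concentration at half of the fitted maximal effect; 0% = DMSO wells and -100% = cell-free medium wells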
#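 % activity derives from luminescence (CellTiter-Glo), normalised to DMSO and no-cell wells. HT-1080-IDH1KD cells, 750/well, had 48 h compound exposure at 37 °C.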
# * hit, by the source's call; i = inactive; ? = inconclusive; . = no result shown. Unless noted, the call rests on the fitted dose curve; in most records, active means well fitted curve in the direction sought with a large enough effect; inconclusive means small, poorly fitted or top-dose-only effect, or another doubt; inactive means no such curve, though single readings can be large; an effect the other way counts as inactive or inconclusive. Unless noted, on the % scale 0 is the no-effect control and ±100 the full control effect.
SMILES,TDP1 cell CPT,HT1080-NT tox,IL-1B inflam inh,DT40 TDP1 no CPT,ELG1 repair inh,HT1080 IDH1KD tx
CN1CCN(c2ccccc2/C=N/NC(=O)c2cccnc2)CC1,-1%,?,7,2%,4%,17%
CCN(C[C@H]1N[C@@](CC)(C(=O)OC)[C@H]2C(=O)N(Cc3ccccc3)C(=O)[C@@H]12)C(=O)c1ccc(F)cc1,-30%,6%,-12,?,16µM*,11%
CN=c1scc(-c2ccco2)n1/N=C/c1ccc(O)c(O)c1,4.6µM*,-37%,47,9.2µM*,?,-5%
CCN(CC)C(=O)CNC(=O)c1nn(-c2ccc(OC)c(Cl)c2)c(=O)c2ccccc12,-2%,-12%,23,-21%,-14%,-3%
Cc1ccc(NS(=O)(=O)c2cc(C(=O)NCCCN(C)C)ccc2Cl)cc1Cl,-20%,-7%,-1,-6%,28%,-1%
CN1CCN(c2ccccc2NC(=O)c2ccc(OCc3ccccc3)cc2)CC1,16µM*,?,-55*,?,?,23µM*
CCOC(=O)c1c(NC(=O)COc2ncnc3ccccc23)sc(C(C)=O)c1C,13µM*,-9%,62,13µM*,?,-2%
CC1=NOC(=O)/C1=C\c1ccc(-c2cc(Cl)ccc2Cl)o1,?,-21%,-55*,?,?,-23%
COc1cccc(C2CC(c3ccccc3)=NN2S(=O)(=O)c2ccc(C)cc2)c1OC (stereo not given),?,16%,-8,?,-11%,-3%
O=[N+]([O-])c1ccc(Cl)c(/C=N/n2c(-c3ccncc3)n[nH]c2=S)c1,18µM*,-7%,39,?,17%,?
CCC1=NN2C(=N)/C(=C\c3cccn3-c3ccc(C)c(C)c3)C(=O)N=C2S1,-8%,-20%,49,-18%,18µM*,-24%
CCCCCCSc1ccc([C@@H]2[C@H]3C(=O)N(C)C(=O)[C@H]3[C@]3(C(=O)OC)CCCCN23)cc1,?,7%,-18,?,-13%,0%
Clc1ccc(CSc2nnc(-c3sccc3-n3cccc3)o2)cc1,-5%,-10%,-14,?,-14%,-4%
CCc1ccccc1NS(=O)(=O)c1c(C(=O)N2CCCCCC2)c(C)n(C)c1C,-25%,-2%,-7,-19%,4%,0%
COc1cc(CN2CCN(C(=O)c3ccccc3F)CC2)cc(OC)c1OC,-5%,6%,-6,?,?,-2%
O=C(CSc1nc(-c2ccccc2)c2ccccc2n1)Nc1ccc(F)cc1,-23%,.,.,-2%,.,.
CC(=O)N1CCN(c2ccc(NC(=O)c3ccc(Cl)c([N+](=O)[O-])c3)cc2)CC1,?,11%,-52*,-15%,-13%,15%
O=C(Cn1cc(S(=O)(=O)Cc2cccc([N+](=O)[O-])c2)c2ccccc21)N1CCOCC1,4%,0%,i,-8%,1%,-1%
O=C(CN1CCN(c2cccc(Cl)c2)CC1)NCc1ccccc1,-21%,-4%,-8,?,-13%,-10%
OC(C1=CC(=Cc2ccncc2)c2ccccc21)c1ccncc1 (stereo not given),?,3.3µM*,-59*,16µM*,.,-30%
CCn1c2ccccc2c2cc(NC(=O)CSc3nnc(-c4cccc(F)c4)o3)ccc21,16µM*,13µM*,-6,15µM*,-9%,?
c1ccc(-c2cn3ccccc3n2)cc1,13%,-2%,12,-26%,.,-22%
Cc1cccc(NC(=O)/C(=C\c2ccc([N+](=O)[O-])o2)NC(=O)c2ccc(Cl)cc2)c1,?,-15%,?,?,-3%,-6%
CCn1c2c(c(=N)c3c1CCC3)CCC2,-7%,7%,-13,-6%,0%,20%
